Rows were chosen to be rich in hits. Some 3.6% of all compounds tested hit in one or more screens of this group.
Wnt bcat act – activates Wnt/beta-catenin signaling in a reporter cell assay | activator, plate reader | activation, % at 9.35 µM | 300,000 compounds, 1.2% hits | AID 743398; in the data active means activation above about 30%, passing the limit was not always enough; inconclusive means no clear call, values can overlap the other calls;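 further: 0% = neutral control wells and 100% = positive control wells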
esBAF inh – inhibitors of esBAF chromatin remodeling in mouse ES cells; Bmi1-luciferase knock-in reporter, 24 h; 100% = twice the neutral-well signal; reporter increase, % at 12.5 µM; 350,000 compounds, 2% hits; AID 602393; in the data active means activation above about 40%; inconclusive means no clear call, values can overlap the other calls;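 further: 0% = median of the plate's neutral control wells and 100% = double that signal; a rise in the Bmi1 reporter signal indicates esBAF inhibition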
A3A deaminase – inhibitors of human APOBEC3A DNA deaminase; recombinant A3A, FAM/TAMRA ssDNA deamination fluorescence; inhibition, % at 20 µM; 330,000 compounds, 0.41% hits; AID 493011;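 active means at least 40% inhibition at 20 µM here, with at most 30% in a related deaminase screen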;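 further: plate controls were A3A with DMSO for no effect and wells lacking A3A enzyme for full effect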
Target sequence (P31941 whole entry, looked up): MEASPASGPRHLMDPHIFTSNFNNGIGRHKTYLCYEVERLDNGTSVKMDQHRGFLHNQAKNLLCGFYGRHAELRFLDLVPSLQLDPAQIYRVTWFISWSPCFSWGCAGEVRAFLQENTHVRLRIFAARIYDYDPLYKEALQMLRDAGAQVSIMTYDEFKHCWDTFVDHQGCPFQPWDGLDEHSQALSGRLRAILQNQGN
A3G deaminase – inhibitors of human APOBEC3G DNA deaminase. Q9HC16. recombinant A3G, ssDNA deamination FAM/TAMRA fluorescence. inhibition, % at 20 µM. 330,000 compounds, 0.28% hits. AID 493012;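 active means inhibition of at least 40% at 20 µM, with no more than 30% in the related APOBEC3A deaminase screen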;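 further: plate controls were DMSO wells with A3G for no effect and wells lacking A3G enzyme for full effect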
MITF act – activators of MITF-driven TRPM1 promoter activity in SK-MEL-5 cells; activation, % at 12.5 µM; SK-MEL-5 TRPM1-promoter luciferase, 24 h; % of positive control, neutral wells = 0; 300,000 compounds, 0.75% hits; AID 588334;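 active means mean activation of at least 80% with every replicate also reaching 80%; inconclusive means mean reaches 80% but some replicate falls short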;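 further: 0% = neutral control wells and 100% = parthenolide positive control wells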
PHOSPHO1 block – PHOSPHO1 (human) inhibition; Q8TCT1; AID 1565; recombinant PHOSPHO1, absorbance phosphatase assay; 290,000 compounds, 1.1% hits; inhibition, % at 13.3 µM; in the data active means inhibition above about 60%
Target sequence (Q8TCT1 whole entry, looked up): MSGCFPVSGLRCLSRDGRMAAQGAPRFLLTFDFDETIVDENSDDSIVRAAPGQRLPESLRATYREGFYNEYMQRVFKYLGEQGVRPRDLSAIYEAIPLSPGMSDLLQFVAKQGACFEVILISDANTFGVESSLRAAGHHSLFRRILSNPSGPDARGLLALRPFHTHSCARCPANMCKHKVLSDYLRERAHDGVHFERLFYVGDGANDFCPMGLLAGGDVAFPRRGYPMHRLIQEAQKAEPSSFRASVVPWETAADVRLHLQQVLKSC
An asterisk follows results filed as active; ? = inconclusive; . = no result shown.

SMILES | Wnt bcat act | esBAF inh | A3A deaminase | A3G deaminase | MITF act | PHOSPHO1 block
O=C(Nc1ccc(Cl)c([N+](=O)[O-])c1)c1ccc2c(c1)OCCO2 | 15.5 | 86.1* | 5.1 | -2.9 | 95.5* | -18.3
CC(C)(C)c1ccc(C(=O)NC(=S)Nn2cnnc2)cc1 | 10.0 | 43.8* | -5.4 | 0.4 | 11.1 | -12.3
c1ccc2sc(N3CCCCC3)nc2c1 | 16.5 | 48.9* | . | . | 47.3 | .
CN1C(=O)c2cc(NC(=O)C3CCCCC3)ccc2OC[C@H]2O[C@@H](CC(=O)NC3CCCC3)CC[C@H]21 | . | 1.6 | . | . | . | .
COc1ccc(OCc2cc(C(=O)N(C)CCC3CCOCC3)no2)c(Cl)c1 | 21.9 | 58.0* | -1.0 | -1.0 | 67.8 | 12.3
O=C(Nc1nnc(C2=COCCO2)o1)c1cccc([N+](=O)[O-])c1 | 1.2 | -4.0 | 1.3 | -1.8 | 1.2 | 7.7
CC(C)(C)C1CCc2c(sc(N)c2C(N)=O)C1 (stereo not drawn) | . | . | . | . | -0.6 | 83.3*
COCCc1nc2ccc(C(=O)N3CCCCC3COC)cc2o1 (stereo not drawn) | 2.1 | 12.9 | 1.2 | -0.8 | 7.8 | 7.9
Cc1ccc(N2CC(C(=O)Nc3ccc4c(c3)OCCO4)CC2=O)cc1 (stereo not drawn) | 30.2* | -10.8 | -1.3 | -0.8 | -1.0 | 7.3
O=C(Nc1ccc(Cl)cc1Cl)c1ccc(-c2ccccc2)cc1 | 7.0 | . | -1.5 | -5.2 | 9.8 | 7.3
COc1cc(NC(=S)NCc2cccnc2)cc(OC)c1 | 0.4 | . | -3.2 | -7.0 | 4.6 | -6.2
Cc1ccc(N=Nc2c(N)nn(-c3ccccc3)c2N)cc1 | 33.0* | . | 4.6 | -1.8 | 10.2 | -5.1
CCN1C(=NCCc2ccccn2)N[C@@H](c2cccc(C(F)(F)F)c2)C(C(=O)OC)=C1C | -1.9 | -2.1 | 31.7 | 6.7 | 7.0 | .
O=C(CNC(=O)c1cccc(OC(F)F)c1)Nc1ccc(Cl)cc1 | 0.0 | -11.5 | 0.9 | -0.5 | -6.5 | .
CC1(C(=O)Nc2ccc3c(c2)OCO3)CCN1C(=O)C1(c2ccc(Cl)cc2)CC1 (stereo not drawn) | 51.4* | 10.4 | . | . | . | .
O=C(C[C@@H]1CC[C@@H]2[C@H](COC[C@H](O)CN2S(=O)(=O)c2cccc(F)c2)O1)Nc1ccccc1 | . | 5.2 | . | . | . | .
C[C@@H]1CN([C@@H](C)CO)C(=O)c2cc(-c3ccccc3)cnc2O[C@H]1CN(C)C(=O)C1CCOCC1 | . | 0.1 | . | . | . | .
O=C(O)c1cc2c(ccc3ccccc32)o1 | -2.1 | -3.3 | -0.6 | -3.2 | -5.6 | 27.9
CC(=O)c1cccc(NC(=S)NC(=O)c2ccccc2C)c1 | 4.7 | . | 0.4 | -11.3 | 14.5 | 3.4
Cc1cc(C(F)(F)F)nn1CC(=O)NNC(=S)Nc1ccc(Cl)cc1 | . | . | -0.7 | -1.0 | -5.8 | 90.7*
O=C(NCC1CC1)c1ccc2c3n(nc2c1)-c1ccccc1CO3 | 45.9* | 4.5 | 0.3 | 1.1 | 44.4 | 26.5
C[C@@H]1CN([C@@H](C)CO)S(=O)(=O)c2ccc(C#CC(C)(C)O)cc2O[C@H]1CN(C)C(=O)CC1CC1 | . | -3.9 | . | . | . | .
Cc1ccc(NC(=O)O/N=C/c2ccc(Br)cc2)cc1 | 3.8 | 7.6 | -3.7 | -4.0 | . | 29.5
O=C1c2ccccc2C(=O)N1CCc1c[nH]c2ccccc12 | 5.3 | . | -1.3 | 7.8 | 111.2* | 26.2
O=S(=O)(c1ccc(Br)cc1)N1CCN=C1SCc1cccc(F)c1 | -0.9 | -2.1 | -1.4 | -3.0 | 3.8 | 27.4
C[C@@H]1CN([C@@H](C)CO)C(=O)c2cc(NC(=O)Cc3cn(C)c4ccccc34)ccc2O[C@H]1CN(C)Cc1ccc2c(c1)OCO2 | . | 1.0 | . | . | . | .
CCSc1nnc2n1C(C)(C)Cc1ccccc1-2 | 1.5 | 5.6 | -3.1 | -1.4 | -1.1 | 34.9
COc1ccc(Oc2ccc(C(F)(F)F)cc2N)cc1 | 7.6 | 42.5* | -3.4 | -11.7 | 51.8 | 34.2

Screening results: PubChem BioAssay, several laboratories
